# Results as given in PubChem BioAssay (Tox21).
# Values without a mark were called inactive. Inconclusive results are not listed. Entries that show only a call come without a potency. Active and inactive are the calls of the source. Unless noted, the call rests on the fitted dose curve; in most records, active means well fitted curve in the direction sought with a large enough effect in the repeat runs; inconclusive means weak or mixed curves; inactive means no such curve, though single readings can be large; an effect the other way counts as inactive or inconclusive.
# Legend:
# [1] = qHTS assay to identify small molecule antagonists of the sonic hedgehog signaling (Shh) pathway (AID 1259369; calls by dose curve; further: nearly all actives have a fitted effect of over 45% in size; further: potency means the concentration at half of the fitted maximal effect)
# In short: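 For antagonist detection, the reporter line received test compounds together with conditioned medium, incubated 24hr at 37 C, 5% CO2, then luminescence was recorded following 30min room-temperature luciferase reagent incubation.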
# [2] = molecular target: Estrogen receptor beta (Homo sapiens) (UniProt Q92731); test: qHTS assay to identify small molecule agonists of the estrogen receptor beta (ER-beta) signaling pathway (AID 1259377; active means well fitted activation curve with a large enough effect in the signal ratio in the repeat runs, not every such curve was filed as active; the % refers to the signal ratio)
# In short: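 Ratiometric beta-lactamase FRET read-out came after 2 h substrate loading at room temperature. It followed 16 h compound treatment at 37C of GripTite HEK293T cells carrying a UAS-bla reporter, plated in 2% charcoal-stripped FBS medium.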
# [3] = qHTS assay to identify small molecule agonists of the androgen receptor (AR) signaling pathway in the presence of an antagonist - cell viability counter screen (AID 1259379); further: nearly all actives have a fitted effect of over 25% in size; further: potency means the concentration at half of the fitted maximal effect
# In short: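 Seed MDA-kb2 at 3,000 cells/well; incubate 5 hr, 37C, 0% CO2. Add nilutamide to 3.0uM final, then pin compounds at 15 concentrations. Incubate 16 hr. Add CellTiter-Fluor at 15 hr, read fluorescence after 1 hr.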
# [4] = qHTS assay to identify small molecule antagonists of the estrogen receptor beta (ER-beta) signaling pathway - cell viability counter screen (AID 1259382); further: nearly all actives have a fitted effect of over 55% in size; further: potency means the concentration at half of the fitted maximal effect
# In short: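 In this multiplexed counter screen, cells were seeded at 2,000 per well in medium with 2% charcoal-stripped FBS and incubated 6 hr before compound and 1nM final E2 were added. Sixteen hours later, ATP-based luminescence reported viability.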
# [5] = qHTS assay to identify small molecule agonists or antagonists of the thyroid stimulating hormone receptor (TSHR) signaling pathway - wild type cell line counter screen (AID 1259384; calls by dose curve)
# In short: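 Wild-type HEK293 cells were plated 18 h at 37 C/5% CO2, pin-dosed with compound plus Ro20-1724 medium, held 30 min at room temperature, then given cAMP-d2 and anti-cAMP-cryptate; fluorescence was read after 1 h. Fifteen concentrations, triplicate.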
# [6] = molecular target: Thyrotropin receptor (Homo sapiens) (UniProt P16473); test: qHTS assay to identify small molecule antagonists of the thyroid stimulating hormone receptor (TSHR) signaling pathway (AID 1259385; calls by dose curve; further: nearly all actives have a fitted effect of over 20% in size; further: potency means the concentration at half of the fitted maximal effect)
# In short: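 TSHR-HEK293 cells were plated and held 18 h at 37C/5% CO2, then given compound plus Ro20-1724 and stimulated with TSH at 1.5 ng/mL final. After 30 min at room temperature, cAMP was detected with cAMP-d2/anti-cAMP-cryptate (1 h) by fluorescence.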
# [7] = qHTS assay to identify small molecule agonists of the estrogen receptor alpha (ER-alpha) signaling pathway in the presence of an antagonist - cell viability counter screen (AID 1259386);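 further: cells exposed to compounds for 22 h at 37 °C before the viability read; nearly all actives have a fitted effect of over 30% in size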; further: potency means the concentration at half of the fitted maximal effect
# In short: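 Viability counter screen using VM7Luc4E2 (full-length ER-alpha, four ERE-luciferase). The cells were treated with compounds alongside ICI-182,780 10.0nM for 22hr, and live-cell protease fluorescence was quantified with CellTiter-Fluor.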
# [8] = qHTS assay to identify small molecule antagonists of the progesterone receptor (PR) signaling pathway - cell viability counter screen (AID 1346798); further: nearly all actives have a fitted effect of over 50% in size; further: potency means the concentration at half of the fitted maximal effect
# In short: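 Cytotoxicity read as CellTiter-Glo luminescence (30 min, room temperature) in the same wells as the beta-lactamase readout. HEK293T PR-UAS-bla cells in charcoal-stripped 2% FBS received compound and R5020, then 16 h at 37C, 5% CO2.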
# [9] = qHTS assay to identify small molecule antagonists of the TGF-beta/Smad signaling pathway - cell viability counter screen (AID 1346824); further: nearly all actives have a fitted effect of over 50% in size
# In short: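 SBE-bla HEK 293T cells were plated overnight at 37 C, then given compounds in DMSO plus TGF-beta1 (added as 0.25 ng/mL solution) for 5 hr. After the bla read, CellTiter-Glo was added to the same wells and luminescence read after 30 min at room temperature.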
# [10] = qHTS assay to identify small molecule agonists of the TGF-beta/Smad signaling pathway - cell viability counter screen (AID 1346829); further: top concentration of the series differs between compounds; nearly all actives have a fitted effect of over 45% in size
# In short: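 SBE-bla HEK 293T cells plated overnight, compound exposure 5 hr at 37 C. Viability read in the same wells by CellTiter-Glo luminescence after 30 min at room temperature, following the beta-lactamase read.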
# [11] = qHTS assay to identify small molecule agonists of the TGF-beta/Smad signaling pathway (AID 1346859; active means well fitted activation curve with a large enough effect in the signal ratio in the repeat runs, not every such curve was filed as active; the % refers to the signal ratio; further: series mostly up to about 77 µM)
# In short: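 Fluorescence (ex 405 nm; em 460 and 530 nm) was read 2 h after LiveBLAzer FRET substrate at RT. The preceding compound treatment of overnight-plated SBE-bla HEK293T cells lasted 5 h at 37 C.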
# [12] = molecular target: Thyrotropin-releasing hormone receptor (Homo sapiens) (UniProt P34981); test: qHTS assay to identify small molecule agonists of the thyrotropin-releasing hormone receptor (TRHR) signaling pathway (AID 1346891; calls by dose curve; further: series mostly up to about 58 µM)
# In short: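 Agonist-mode intracellular calcium readout: kinetic fluorescence over 3 min at 1 s intervals after compound addition to TRHR-HEK293 cells (18 h seeded, 2 h dye-loaded at 37 C). Fifteen concentrations, triplicates.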
# [13] = qHTS assay to identify small molecule agonists of the estrogen receptor beta (ER-beta) signaling pathway - cell viability counter screen (AID 1259380); further: nearly all actives have a fitted effect of over 30% in size; further: potency means the concentration at half of the fitted maximal effect
# In short: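 CellTiter-Glo read, 30 min RT, same wells as bla assay; cells ER-beta-UAS-bla HEK293T; 16 hr compound, 37C; medium 2% charcoal-stripped FBS.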
# [14] = molecular target: Androgen receptor (Homo sapiens) (UniProt P10275); test: qHTS assay to identify small molecule agonists of the androgen receptor (AR) signaling pathway in the presence of an antagonist (AID 1259381; calls by dose curve; further: nearly all actives have a fitted effect of over 15% in size)
# In short: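 Test compounds at 15 concentrations were incubated for 16hr with MDA-kb2 reporter cells in presence of 3.0uM nilutamide (final). Signal: ONE-Glo luciferase luminescence.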
# [15] = molecular target: Progesterone receptor (Homo sapiens) (UniProt P06401); test: qHTS assay to identify small molecule agonists of the progesterone receptor (PR) signaling pathway (AID 1346784; calls by dose curve; further: nearly all actives have a fitted effect of over 30% in size)
# In short: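 Agonist qHTS: compounds pinned onto 3,000 PR-UAS-bla HEK 293T cells per well in charcoal-stripped serum medium, 16hr at 37C, then beta-lactamase activity measured by LiveBLAzer FRET fluorescence after 2 hours at room temperature.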
# [16] = molecular target: Thyrotropin-releasing hormone receptor (Homo sapiens) (UniProt P34981); test: qHTS assay to identify small molecule antagonists of the thyrotropin-releasing hormone receptor (TRHR) signaling pathway (AID 1346877; active means well fitted inhibition curve with a large enough effect in the repeat runs, not every such curve was filed as active; further: series mostly up to about 51 µM)
# In short: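 Following an 18 h incubation at 37 °C and a 2 h calcium dye load, TRHR-HEK293 cells were exposed to compound (5 min, room temperature) and challenged with TRH, 1 nM final.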
# [17] = molecular target: Estrogen receptor (Homo sapiens) (UniProt P03372); test: qHTS assay to identify small molecule agonists of the estrogen receptor alpha (ER-alpha) signaling pathway in the presence of an antagonist (AID 1259383; calls by dose curve; further: top concentration of the series differs between compounds; nearly all actives have a fitted effect of over 15% in size)
# In short: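 Stably transfected VM7Luc4E2 reporter cells, kept 5 days in charcoal-stripped serum, received ICI-182,780 at 10.0nM final before compound addition. Following 22hr incubation at 37C and 5% CO2, luciferase signal was read by luminescence.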
# [18] = molecular target: Progesterone receptor (Homo sapiens) (UniProt P06401); test: qHTS assay to identify small molecule antagonists of the progesterone receptor (PR) signaling pathway (AID 1346795; active means well fitted inhibition curve with a large enough effect in the signal ratio in the repeat runs, not every such curve was filed as active; the % refers to the signal ratio)
# In short: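 Antagonist mode with agonist R5020 at 1 nM final and 16 hr incubation at 37C. Reporter was beta-lactamase driven by UAS in HEK293T (PR-UAS-bla), 2% charcoal-stripped serum; signal from LiveBLAzer FRET substrate, 2 hr at room temperature.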
# [19] = qHTS assay to identify small molecule agonists of the progesterone receptor (PR) signaling pathway - cell viability counter screen (AID 1346799; calls by dose curve; further: nearly all actives have a fitted effect of over 45% in size)
# In short: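 Cytotoxicity measured by CellTiter-Glo luminescence (30 min, RT) in the same wells as the PR beta-lactamase agonist read. Those HEK293T cells had 16 h compound treatment at 37 C in 2% charcoal-stripped FBS medium.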
# [20] = molecular target: Estrogen receptor beta (Homo sapiens) (UniProt Q92731); test: qHTS assay to identify small molecule antagonists of the estrogen receptor beta (ER-beta) signaling pathway (AID 1259378; active means well fitted inhibition curve with a large enough effect in the signal ratio in the repeat runs, not every such curve was filed as active; the % refers to the signal ratio)
# In short: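 ER-beta-UAS-bla HEK293T (GripTite) cells in 2% charcoal-stripped FBS medium were preincubated 6 hr at 37C, dosed with compound, then stimulated with 1 nM E2 (final) for 16 hr; beta-lactamase reporter read by B/G FRET fluorescence after 2 hr substrate loading.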
# Thyrotropin receptor (Homo sapiens), sequence (P16473 whole entry, looked up): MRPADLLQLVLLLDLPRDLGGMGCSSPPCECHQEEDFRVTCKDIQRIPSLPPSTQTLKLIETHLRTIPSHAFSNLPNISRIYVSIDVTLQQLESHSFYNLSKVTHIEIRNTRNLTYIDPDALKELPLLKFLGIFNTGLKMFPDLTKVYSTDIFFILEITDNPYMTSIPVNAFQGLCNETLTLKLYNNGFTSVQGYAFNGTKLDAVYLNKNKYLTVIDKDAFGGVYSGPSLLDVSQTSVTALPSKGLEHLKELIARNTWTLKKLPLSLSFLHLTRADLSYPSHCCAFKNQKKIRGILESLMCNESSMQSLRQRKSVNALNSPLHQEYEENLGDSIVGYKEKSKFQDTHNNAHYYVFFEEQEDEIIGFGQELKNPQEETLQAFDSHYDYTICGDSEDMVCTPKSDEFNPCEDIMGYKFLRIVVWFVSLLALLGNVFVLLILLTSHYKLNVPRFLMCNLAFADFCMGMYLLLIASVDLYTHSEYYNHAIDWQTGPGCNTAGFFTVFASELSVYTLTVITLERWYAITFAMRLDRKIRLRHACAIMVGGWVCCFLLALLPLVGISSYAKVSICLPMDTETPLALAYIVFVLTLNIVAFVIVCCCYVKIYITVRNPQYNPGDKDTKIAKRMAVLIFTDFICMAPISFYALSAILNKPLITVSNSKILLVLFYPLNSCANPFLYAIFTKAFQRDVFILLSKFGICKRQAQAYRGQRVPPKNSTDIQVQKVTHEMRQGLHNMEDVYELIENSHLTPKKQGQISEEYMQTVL
# Estrogen receptor (Homo sapiens), sequence (P03372 whole entry, looked up): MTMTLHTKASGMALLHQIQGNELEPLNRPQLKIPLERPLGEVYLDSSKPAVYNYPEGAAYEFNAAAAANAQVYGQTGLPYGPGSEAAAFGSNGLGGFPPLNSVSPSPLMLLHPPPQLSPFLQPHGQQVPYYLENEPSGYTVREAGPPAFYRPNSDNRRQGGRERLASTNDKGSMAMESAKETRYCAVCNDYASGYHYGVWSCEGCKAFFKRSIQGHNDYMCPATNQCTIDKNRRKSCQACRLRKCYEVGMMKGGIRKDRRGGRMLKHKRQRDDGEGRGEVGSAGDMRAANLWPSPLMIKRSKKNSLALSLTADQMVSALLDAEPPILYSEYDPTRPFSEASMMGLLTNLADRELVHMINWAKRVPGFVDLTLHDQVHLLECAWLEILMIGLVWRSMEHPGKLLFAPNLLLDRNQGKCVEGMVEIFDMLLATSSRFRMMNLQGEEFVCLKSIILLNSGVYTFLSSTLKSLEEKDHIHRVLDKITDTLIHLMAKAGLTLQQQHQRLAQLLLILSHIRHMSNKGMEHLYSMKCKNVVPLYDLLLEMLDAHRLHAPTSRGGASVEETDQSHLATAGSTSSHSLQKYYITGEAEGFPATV
# Androgen receptor (Homo sapiens), sequence (P10275 whole entry, looked up): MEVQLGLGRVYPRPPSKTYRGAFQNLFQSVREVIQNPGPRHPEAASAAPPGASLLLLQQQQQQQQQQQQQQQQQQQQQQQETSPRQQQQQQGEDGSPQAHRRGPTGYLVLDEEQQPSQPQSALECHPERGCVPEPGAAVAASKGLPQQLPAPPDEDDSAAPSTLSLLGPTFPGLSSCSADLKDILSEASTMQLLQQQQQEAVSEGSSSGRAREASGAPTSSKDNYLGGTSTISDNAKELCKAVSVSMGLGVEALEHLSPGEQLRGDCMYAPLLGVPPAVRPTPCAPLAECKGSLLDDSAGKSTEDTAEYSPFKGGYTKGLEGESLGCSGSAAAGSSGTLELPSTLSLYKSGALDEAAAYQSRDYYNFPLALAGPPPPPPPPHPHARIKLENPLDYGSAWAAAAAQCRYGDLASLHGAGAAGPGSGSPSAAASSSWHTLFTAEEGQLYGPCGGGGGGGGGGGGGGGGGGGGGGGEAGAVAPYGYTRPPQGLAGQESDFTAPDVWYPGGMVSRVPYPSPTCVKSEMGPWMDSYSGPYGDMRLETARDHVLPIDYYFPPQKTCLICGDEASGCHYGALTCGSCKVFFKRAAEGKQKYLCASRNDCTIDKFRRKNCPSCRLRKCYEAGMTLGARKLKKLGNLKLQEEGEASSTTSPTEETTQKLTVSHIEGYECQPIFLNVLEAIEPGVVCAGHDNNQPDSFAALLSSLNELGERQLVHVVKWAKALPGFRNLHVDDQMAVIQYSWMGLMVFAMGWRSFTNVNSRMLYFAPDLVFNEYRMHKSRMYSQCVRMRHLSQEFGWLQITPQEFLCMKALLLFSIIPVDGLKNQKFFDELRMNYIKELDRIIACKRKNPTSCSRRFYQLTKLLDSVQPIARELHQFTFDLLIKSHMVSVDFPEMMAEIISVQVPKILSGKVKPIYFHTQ
# Thyrotropin-releasing hormone receptor (Homo sapiens), sequence (P34981 whole entry, looked up): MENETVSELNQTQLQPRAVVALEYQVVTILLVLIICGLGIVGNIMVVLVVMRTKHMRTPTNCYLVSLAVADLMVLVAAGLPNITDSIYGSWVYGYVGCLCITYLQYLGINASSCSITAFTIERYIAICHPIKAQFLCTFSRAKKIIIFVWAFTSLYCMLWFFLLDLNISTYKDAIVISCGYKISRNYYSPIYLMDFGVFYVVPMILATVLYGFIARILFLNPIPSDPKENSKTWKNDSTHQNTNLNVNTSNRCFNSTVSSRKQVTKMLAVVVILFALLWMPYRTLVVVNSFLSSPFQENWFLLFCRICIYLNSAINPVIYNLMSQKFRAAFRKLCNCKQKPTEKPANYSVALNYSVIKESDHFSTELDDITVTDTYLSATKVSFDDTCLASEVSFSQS
# Progesterone receptor (Homo sapiens), sequence (P06401 whole entry, looked up): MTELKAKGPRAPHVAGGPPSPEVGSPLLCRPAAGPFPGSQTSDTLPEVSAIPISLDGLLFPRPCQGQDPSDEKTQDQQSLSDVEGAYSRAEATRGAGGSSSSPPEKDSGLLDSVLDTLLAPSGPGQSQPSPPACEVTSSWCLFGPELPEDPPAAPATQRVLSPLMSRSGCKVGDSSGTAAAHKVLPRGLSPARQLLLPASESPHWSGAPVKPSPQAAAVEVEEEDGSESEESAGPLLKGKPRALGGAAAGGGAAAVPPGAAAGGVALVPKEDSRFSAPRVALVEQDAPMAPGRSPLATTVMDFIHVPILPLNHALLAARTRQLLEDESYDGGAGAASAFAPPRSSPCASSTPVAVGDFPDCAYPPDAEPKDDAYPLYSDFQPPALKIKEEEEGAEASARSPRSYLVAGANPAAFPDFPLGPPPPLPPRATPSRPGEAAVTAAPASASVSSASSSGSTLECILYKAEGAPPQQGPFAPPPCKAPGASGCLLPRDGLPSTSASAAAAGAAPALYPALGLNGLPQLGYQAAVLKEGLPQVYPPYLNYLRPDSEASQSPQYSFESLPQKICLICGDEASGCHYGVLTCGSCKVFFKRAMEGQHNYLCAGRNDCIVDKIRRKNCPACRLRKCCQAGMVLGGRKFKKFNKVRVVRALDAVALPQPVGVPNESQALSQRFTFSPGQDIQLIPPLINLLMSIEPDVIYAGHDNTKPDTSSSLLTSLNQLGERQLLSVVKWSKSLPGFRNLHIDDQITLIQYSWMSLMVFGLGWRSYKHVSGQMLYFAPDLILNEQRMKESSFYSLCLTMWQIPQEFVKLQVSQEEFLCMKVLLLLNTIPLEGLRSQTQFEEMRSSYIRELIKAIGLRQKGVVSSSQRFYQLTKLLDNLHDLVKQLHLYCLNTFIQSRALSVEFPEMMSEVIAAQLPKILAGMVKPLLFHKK
# Estrogen receptor beta (Homo sapiens), sequence (Q92731 whole entry, looked up): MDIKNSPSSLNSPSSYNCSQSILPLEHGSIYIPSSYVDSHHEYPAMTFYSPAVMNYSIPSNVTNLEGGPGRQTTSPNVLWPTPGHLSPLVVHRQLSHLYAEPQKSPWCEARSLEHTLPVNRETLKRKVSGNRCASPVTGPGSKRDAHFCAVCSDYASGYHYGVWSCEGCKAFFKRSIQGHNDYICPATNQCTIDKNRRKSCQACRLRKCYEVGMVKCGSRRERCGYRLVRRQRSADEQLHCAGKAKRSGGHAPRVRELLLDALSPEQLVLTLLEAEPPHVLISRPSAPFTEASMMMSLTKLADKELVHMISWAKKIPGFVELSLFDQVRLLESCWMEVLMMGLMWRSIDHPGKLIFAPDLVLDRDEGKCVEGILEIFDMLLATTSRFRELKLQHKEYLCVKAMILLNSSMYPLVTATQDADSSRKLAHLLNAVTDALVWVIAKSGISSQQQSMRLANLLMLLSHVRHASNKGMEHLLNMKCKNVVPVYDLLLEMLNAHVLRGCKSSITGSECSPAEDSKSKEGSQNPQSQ
SMILES,Potency [1],Potency [2],Potency [3],Potency [4],Potency [5],Potency [6],Potency [7],Potency [8],Potency [9],outcome [10],Potency [11],Potency [12],Potency [13],Potency [14],Potency [15],outcome [16],Potency [17],Potency [18],Potency [19],Potency [20]
c1ccc(C(O[C@H]2CCCN(CCc3ccc4c(c3)OCO4)C2)c2ccccc2)cc1,inactive,inactive,inactive,inactive,inactive,inactive,inactive,inactive,inactive,inactive,inactive,inactive,,,,,,,,
Cc1nn(C)c(Oc2ccccc2)c1/C=N/OCc1ccc(C(=O)OC(C)(C)C)cc1,0.0273 µM (active),,0.0306 µM (active),inactive,inactive,,0.0863 µM (active),inactive,inactive,inactive,inactive,inactive,inactive,inactive,inactive,inactive,,,,
O=C1c2ccccc2S(=O)(=O)N1CCCCN1CCN(c2ncccn2)CC1,inactive,,inactive,inactive,inactive,inactive,inactive,inactive,inactive,inactive,inactive,inactive,inactive,,,inactive,inactive,inactive,inactive,
CC(=O)c1ccc2c(c1)N(CCCN(C)C)c1ccccc1S2,inactive,inactive,inactive,,inactive,inactive,inactive,,inactive,inactive,inactive,inactive,,,inactive,inactive,inactive,inactive,inactive,
Nc1cccc([N+](=O)[O-])c1,inactive,,inactive,inactive,,,inactive,inactive,inactive,inactive,inactive,inactive,inactive,inactive,inactive,,inactive,,inactive,inactive
CN(C)c1ccc(CCO)cc1,inactive,,inactive,inactive,inactive,inactive,inactive,,inactive,,inactive,,inactive,,inactive,,inactive,,inactive,
CC1CCC(=O)C1=O (stereo not given),inactive,,inactive,inactive,inactive,inactive,inactive,inactive,inactive,inactive,inactive,,inactive,,inactive,,inactive,inactive,inactive,
O=CC1CC=CCC1 (stereo not given),inactive,,inactive,inactive,inactive,inactive,inactive,inactive,inactive,inactive,inactive,inactive,inactive,inactive,inactive,inactive,,inactive,inactive,
Clc1ccc2c(c1)CCc1cccnc1C2=C1CCNCC1,1.68 µM (active),inactive,,18.8 µM (active),inactive,26.6 µM (active),inactive,21.1 µM (active),inactive,inactive,inactive,,33.5 µM (active),,,,inactive,,,
Brc1c2ccccc2cc2ccccc12,inactive,,inactive,,inactive,,inactive,inactive,inactive,inactive,,,61.8 µM (active),,,,inactive,,,inactive
CC(C)=CCC/C(C)=C/CC/C(C)=C/CO,43.3 µM (active),inactive,inactive,inactive,inactive,inactive,inactive,inactive,inactive,inactive,inactive,inactive,,,inactive,inactive,,,inactive,
O=C(O)c1ccco1,inactive,,inactive,inactive,inactive,inactive,inactive,inactive,,inactive,inactive,inactive,inactive,,inactive,inactive,inactive,inactive,,
C[N+]1(C)CCC(OC(=O)C(O)(c2ccccc2)C2CCCC2)C1 (stereo not given),inactive,,inactive,inactive,inactive,inactive,inactive,inactive,inactive,inactive,inactive,inactive,inactive,,inactive,,inactive,inactive,inactive,
CCCCCCCCCCCc1ccccc1,inactive,,inactive,inactive,inactive,inactive,inactive,,inactive,inactive,inactive,inactive,inactive,,inactive,inactive,inactive,inactive,inactive,
O=C1[C@H]2CCCC[C@H]2C(=O)N1CCCCN1CCN(c2nsc3ccccc23)CC1,23.7 µM (active),inactive,,inactive,inactive,inactive,29.8 µM (active),inactive,inactive,inactive,inactive,inactive,,,,inactive,inactive,inactive,inactive,
COc1ccc2cccc(CCNC(C)=O)c2c1,inactive,,inactive,inactive,,,inactive,inactive,inactive,,inactive,inactive,,inactive,inactive,inactive,inactive,inactive,inactive,inactive
